Most compounds without a hit are left out; they make up all but 11% or so of the library.
HP1b chromo inh: HTS for Inhibitors of HP1-beta Chromodomain Interactions with Methylated Histone Tails. AlphaScreen HP1-beta / biotin-H3K9me3 peptide binding. Potency, µM (top dose mostly 114 µM), for the others: at the top dose activity change, negative = inhibition, usual class: inhibitors. 390,000 tested, 0.56% active. AID 540317, 2011; note: nearly all actives have a fitted effect of over 70% in size
Target sequence (P83916 whole entry, looked up): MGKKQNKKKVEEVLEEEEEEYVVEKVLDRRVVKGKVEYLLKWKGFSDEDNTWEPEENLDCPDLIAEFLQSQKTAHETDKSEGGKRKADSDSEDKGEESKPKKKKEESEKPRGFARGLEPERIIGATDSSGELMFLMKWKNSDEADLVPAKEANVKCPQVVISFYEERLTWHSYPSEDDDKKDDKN
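Compound inhibition of the preformed complex between 50 nM HP1-beta and 50 nM biotinylated H3K9me3 peptide was read by AlphaScreen. Buffer was PBS pH 7.4 with 0.01% Tween-20. Incubations ran 30 min at room temperature, with 10 ug/mL donor/acceptor beads.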
VDR inhibitor: Inhibitors of the vitamin D receptor (VDR): qHTS | AID 504847, 2011 | 400,000 tested, 0.93% active | Potency, µM, without a hit: max response, negative = inhibition, most hits filed as inhibitors | VDR-SRC2-3 peptide fluorescence polarization, 2 h; note: % is set by controls: 0 for no effect and ±100 for the full control effect
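Compounds are added to VDR with labelled SRC2-3 coactivator peptide and held 2 h at room temperature. Inhibition of the VDR–peptide interaction is then read as a change in fluorescence polarization.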
BAZ2B inh: qHTS Assay for Inhibitors of BAZ2B; Bromodomain adjacent to zinc finger domain protein 2B (Homo sapiens), Q9UIF8; AlphaScreen BAZ2B-H3K14Ac peptide displacement; Potency, µM (highest dose often 114 µM), inactives show at the top dose activity change, negative = inhibition, hits mostly inhibitors; 360,000 tested, 4.4% active; AID 504333, 2011; note: % is set by controls: 0 for no effect and ±100 for the full control effect; nearly all actives have a fitted effect of over 60% in size
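Complex of BAZ2B and biotin-H3K14Ac (50 nM apiece) forms over 30 min at RT, then faces library compounds up to 110 uM for another 30 min; AlphaScreen beads added, 20 min dark incubation, luminescence read.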
JMJD2A Tudor: qHTS Assay for Inhibitors of JMJD2A-Tudor Domain | Lysine-specific demethylase 4A (Homo sapiens), O75164 | AlphaScreen JMJD2A-Tudor / H3K4me3 peptide binding | Potency, µM (highest dose often 114 µM), for inactives: top-dose activity change, negative = inhibition, hits mostly inhibitors | 390,000 tested, 4.4% active | AID 504339, 2011; note: % is set by controls: 0 for no effect and ±100 for the full control effect; nearly all actives have a fitted effect of over 50% in size
G9a inh: qHTS Assay for Inhibitors of Histone Lysine Methyltransferase G9a; Histone-lysine N-methyltransferase EHMT2 (Homo sapiens), Q96KQ7; G9a H3K9 monomethylation, AlphaScreen, 2 h; Potency, µM (series often up to 102 µM), for inactives: top-dose activity, negative = inhibition, actives largely listed as inhibitors; 350,000 tested, 8.8% active; note: % is set by controls: 0 for no effect and ±100 for the full control effect; nearly all actives have a fitted effect of over 75% in size
Target sequence (Q96KQ7 913-1193 limits assumed): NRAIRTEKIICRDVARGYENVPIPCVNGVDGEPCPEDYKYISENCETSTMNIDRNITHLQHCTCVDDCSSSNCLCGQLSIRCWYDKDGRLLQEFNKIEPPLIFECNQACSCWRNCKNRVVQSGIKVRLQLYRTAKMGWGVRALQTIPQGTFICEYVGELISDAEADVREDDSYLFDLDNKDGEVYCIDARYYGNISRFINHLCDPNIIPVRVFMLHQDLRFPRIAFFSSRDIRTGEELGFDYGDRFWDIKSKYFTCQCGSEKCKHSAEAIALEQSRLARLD
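Signal arises when biotinylated H3K9 peptide, once monomethylated, bridges streptavidin donor and antibody-captured acceptor beads. Enzyme at 20 nM was preincubated 15 min with test compounds; peptide 500 nM and SAM 20 uM then reacted for 2 h.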
PLK1 PBD inh: qHTS for Inhibitors of PLK1-PDB (polo-like kinase 1 - polo-box domain): Primary Screen | Serine/threonine-protein kinase PLK1 (Homo sapiens), P53350 | Plk1 PBD binding of FITC phosphopeptide, fluorescence polarization | Potency, µM, inactives show max response, negative = inhibition, usual class: inhibitors | 360,000 tested, 2.8% active; note: series mostly up to about 57 µM; % is set by controls: 0 for no effect and ±100 for the full control effect; nearly all actives have a fitted effect of over 65% in size
VDR confirm: qHTS for Inhibitors of the vitamin D receptor (VDR): Hit Validation in Primary Screen | shares compounds with VDR inhibitor | VDR-coactivator inhibition assay, qHTS confirmation | Potency, µM, actives largely listed as inhibitors | 840 tested, 89% active
VDR FP fluor: qHTS for Inhibitors of the vitamin D receptor (VDR): Hit Validation using a Fluorescein Assay | shares compounds with VDR inhibitor | VDR-coactivator binding, fluorescein fluorescence polarization | Potency, µM (highest dose often 57.1 µM), for the others: top-dose activity change, negative = inhibition, usual class: inhibitors | 840 tested, 48% active | AID 602200, 2012
VDR bla: qHTS for Inhibitors of the vitamin D receptor (VDR): Hit Validation using a Beta-Lactamase Assay. AID 602202, 2012. VDR beta-lactamase reporter cells, FRET ratio; cells co-treated with VDR agonist LG190178. 840 tested, 23% active. shares compounds with VDR inhibitor. Potency, µM (top dose mostly 46.1 µM), for inactives: at the highest dose activity change, negative = inhibition, hits mostly inhibitors; note: % is set by controls: 0 for no effect and ±100 for the full control effect
VDR viability: qHTS for Inhibitors of the vitamin D receptor (VDR): Hit Validation using a Cytotoxicity Assay | shares compounds with VDR inhibitor | cytotoxicity counter-screen, cell viability, qHTS | Potency, µM (top dose mostly 48.3 µM), for the others: at the highest dose activity change, negative = cytotoxicity, hits mostly cytotoxic | 840 tested, 18% active;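 note: plate controls were DMSO for no effect and high-concentration cycloheximide for full effect; nearly all actives have a fitted effect of over 75% in size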
Active calls of the source: *; ? = inconclusive; · = no result shown; ! = a repeat was not active; [ ] = another dose, or the depositor's remark. Calls come from the whole dose curve; as a rule, active = well fitted curve in the direction sought with a large enough effect; inconclusive = small, poorly fitted or top-dose-only effect, or another doubt; inactive = no such curve, though single readings can be large; an effect the other way counts as inactive or inconclusive. Potency is the fitted concentration of half-maximal effect.

SMILES	HP1b chromo inh	VDR inhibitor	BAZ2B inh	JMJD2A Tudor	G9a inh	PLK1 PBD inh	VDR confirm	VDR FP fluor	VDR bla	VDR viability
COc1ccc2nc(N(Cc3cccnc3)C(=O)COc3ccccc3)sc2c1	14.5%	0.7%	-7.7%	-8.4%	-0.9%[59 µM]	·	·	·	·	·
Cc1cc(OCC(O)CN2CCCC2)cc(C)c1Cl (stereo not drawn)	18.0%	-1.9%	-6.3%	-2.9%	12.6%	-15.8%	·	·	·	·
COc1ccc(C)c2sc(N(CCCN(C)C)C(=O)c3ccc(S(=O)(=O)N(C)C)cc3)nc12	24.1%	6.8%	·	-1.3%	?	-0.4%	·	·	·	·
CC(=O)N(C1=C(Cl)C(=O)c2ccccc2C1=O)C1CCCCC1	7.94µM*	14.1µM*	22.4µM*	1.58µM*	·	3.77µM*	11.9*	14.1µM*	5.8µM*	?
COC(=O)c1ccccc1NC(=O)c1nc(S(=O)(=O)Cc2ccccc2)ncc1Cl	9.8%	?	-19.6%	-21.5%	-6.3%	?	3.16*	3.16µM*	9.2µM*	21.2µM*
CN1CCN(c2ccc(NC(=O)COc3cccc4ccccc34)cc2)CC1	-10.4%	-22.4%	?	?	?	-8.1%	·	·	·	·
CCOc1ccccc1NC(=O)c1nc(S(=O)(=O)Cc2cccc(C)c2)ncc1Cl	28.9%	15.8µM*	-30.1%	?	56.2µM*!	?	8.44*	?	3.26µM*	7.31µM*
Cc1ccc(C(=O)/C=C/C(=O)O)cc1	10.3%	14.1µM*	11.2%	-13.8%	10µM*	?	7.52*	10µM*	20.2%	?
CNc1nc(-c2ccc([N+](=O)[O-])cc2)cs1	0.3%	9.4%	8.5%	-13.4%	-38.1%[59 µM]	-11.2%	·	·	·	·
C=CCSc1nc2sc3c(c2c(=O)n1CC)CCc1ccccc1-3	?	25.1µM*	6.7%	?	?	2.99µM*	2.67*	?	31.6%	-2.9%
Fc1cccc(Cl)c1CNCc1cccnc1	22.0%	10.7%	-2.7%	-6.9%	·	4.4%	·	·	·	·
Cc1cc(/C=N/NC(N)=S)c(C)n1-c1ccc(Br)cc1	7.9%	?	?	-25.5%	0.2%[59 µM]	-5.7%	·	·	·	·
CC(C)Cc1nnc(NS(=O)(=O)c2ccc([N+](=O)[O-])cc2)s1	60.6%	6.2%	?	-12.2%	2.6%[0.501 µM]	-18.0%	·	·	·	·
O=S(=O)(/N=C(\Sc1ccc(Cl)cc1)c1ccccc1)c1ccccc1	69.5%	?	33.5%	2.1%	-2.2%[12.7 µM]	2.67µM*	7.08*	22.4µM*	1.7%	-2.1%

High-throughput results (PubChem)
